Experimental findings from ChEMBL document CHEMBL4513146, “CO-ADD screening of Karazin Kharkiv National University (Ukraine) compounds” are described below.

Usually Inhibition stands for the drop in the measured response relative to a control, in per cent.

Measured potencies and affinities stand elsewhere.

One experiment deals with Staphylococcus aureus. The note with it: Concentration 32 ug.mL-1;; ASSAY_TEST Inhibition of Bacterial Growth; detection method Absorption (OD600); MEDIA CAMHB; plate type 384well; NBS; CORNING #3640; time 18 hr.
Another experiment concerns Escherichia coli. To be noted: Concentration 32 ug.mL-1;; ASSAY_TEST Inhibition of Bacterial Growth; detection method Absorption (OD600); MEDIA CAMHB; plate type 384well; NBS; CORNING #3640; time 18 hr.

Regarding `COc1cccc(CN(c2ccc(F)cc2)S(=O)(=O)c2cccn3cnnc23)c1`, the Inhibition in the experiment with Staphylococcus aureus is listed as -5.01%; in the experiment with Escherichia coli it was -3.63%.

`O=S(=O)(c1ccc2nncn2c1)N(Cc1cc(F)cc(F)c1)c1ccccc1`: the Inhibition in the experiment with Staphylococcus aureus is 0.37%; with Escherichia coli, -13.22%.

Turning to `CC(C)c1nnc2c(=O)n(CC(=O)Nc3ccc(C#N)cc3)c3ccccc3n12`, the results for the Inhibition with Staphylococcus aureus and in the experiment on Escherichia coli were -0.41% and -7.65%, respectively.

With `Cc1ccc(-c2cc3c4nn(CC(=O)Nc5ccc(F)cc5)c(=O)n4ccn3n2)cc1C`, the Inhibition in the experiment with Staphylococcus aureus was -6.62%; in the experiment with Escherichia coli, -8.95%.

Turning to `O=C(Cn1nc2c3cc(-c4ccc(F)cc4)nn3ccn2c1=O)Nc1ccccc1`, the values for the Inhibition with Staphylococcus aureus and in the experiment with Escherichia coli were -11.01% and -1.34%, respectively.

Regarding `CSc1cccc(NC(=O)Cn2nc3c(Oc4ccccc4C)nccn3c2=O)c1`, the Inhibition in the experiment with Staphylococcus aureus is given as 6.72%; with Escherichia coli, -2.85%.

Turning to `Cc1ccc(C)c(-c2cc3c4nnc(CCC(=O)NCCc5ccc(Cl)cc5)n4ccn3n2)c1`, the figures for the Inhibition with Staphylococcus aureus and with Escherichia coli were 5.83% and 3.02%, respectively.

Take `O=C(Cn1nc2ccc(C(=O)NCc3ccccc3)cn2c1=O)Nc1ccc2c(c1)OCO2`: the Inhibition with Staphylococcus aureus is listed as 7.86%; with Escherichia coli it was -0.58%.

With `COc1ccc(N(Cc2ccccc2F)S(=O)(=O)c2ccc3nnc(C)n3c2)cc1`, the Inhibition is 8.97% in the experiment with Staphylococcus aureus and -7.31% with Escherichia coli.

Consider `CCCN(C)c1nccn2c(=O)n(CC(=O)Nc3cccc(C(C)=O)c3)nc12`, for which the Inhibition is listed as 10.12% with Staphylococcus aureus and -7.5% in the experiment with Escherichia coli.

Regarding `Cc1ccc(-c2cc3c4nn(CC(=O)Nc5c(C)cccc5C)c(=O)n4ccn3n2)cc1`, the Inhibition in the experiment with Staphylococcus aureus stood at 9.95%; in the experiment with Escherichia coli it was 0.29%.

`O=C(CSc1nnc2c(=O)n(-c3ccc(F)cc3)ccn12)N1CCN(c2ccccc2F)CC1`: the Inhibition in the experiment with Staphylococcus aureus is reported as 14.78%; in the experiment on Escherichia coli, -0.33%.

Consider `Cc1nnc2c(=O)n(CC(=O)Nc3cccc(F)c3)c3ccccc3n12`, for which the Inhibition with Staphylococcus aureus amounted to 14.13%; in the experiment on Escherichia coli it was 2.22%.

Take `CCCc1nnc2c(=O)n(CC(=O)Nc3cccc(Br)c3)c3ccccc3n12`: the figures for the Inhibition in the experiment on Staphylococcus aureus and in the experiment on Escherichia coli were 8.23% and -5.6%, respectively.

With `COc1cccc(CN(c2ccc(C)c(F)c2)S(=O)(=O)c2ccc3nncn3c2)c1`, the Inhibition in the experiment with Staphylococcus aureus is -7.58%; in the experiment on Escherichia coli, -16.33%.

Consider `O=c1c2sccc2n2c(SCc3cccc(C(F)(F)F)c3)nnc2n1Cc1cccs1`, for which the Inhibition with Staphylococcus aureus is reported as 3.6%; in the experiment with Escherichia coli, -11.21%.

For the molecule `Cc1c(Cl)cccc1-n1ccn2c(SCC(=O)c3c[nH]c4ccccc34)nnc2c1=O`, the Inhibition is -2.75% in the experiment with Staphylococcus aureus and -4.84% in the experiment on Escherichia coli.

Turning to `Cc1nnc2c(=O)n(CC(=O)Nc3cccc(Cl)c3)c3ccccc3n12`, the Inhibition in the experiment with Staphylococcus aureus is listed as 13.08%; in the experiment on Escherichia coli, 5.41%.

As to `Cc1ccc(-c2ccc3nn(Cc4nc(-c5ccc(OC(F)(F)F)cc5)no4)c(=O)n3n2)cc1`, the values for the Inhibition with Staphylococcus aureus and in the experiment with Escherichia coli were 8.38% and -3.94%, respectively.

For the molecule `COc1ccc(NC(=O)Cn2nc3c4cc(-c5ccc(C)c(C)c5)nn4ccn3c2=O)cc1`, the Inhibition was 11.77% with Staphylococcus aureus and -2.93% with Escherichia coli.

In the case of `Cc1ccc(CNC(=O)Cn2nc3c(Sc4cccc(F)c4)nccn3c2=O)cc1`, the Inhibition in the experiment on Staphylococcus aureus is given as -7.34%; in the experiment with Escherichia coli, -12.92%.

In the case of `Cc1ccc(-c2ccc3nnc(CCC(=O)NCc4ccc(C(F)(F)F)cc4)n3n2)cc1C`, the Inhibition in the experiment with Staphylococcus aureus is reported as 17.72%; with Escherichia coli, 1.8%.

Turning to `CCCCNC(=O)Cn1nc2n(Cc3ccco3)c(=O)c3sccc3n2c1=O`, the Inhibition is recorded as 2.23% in the experiment on Staphylococcus aureus and -5.07% in the experiment on Escherichia coli.

Consider `Cc1ccc(Oc2nccn3c(=O)n(CC(=O)Nc4cccc(Br)c4)nc23)cc1`, for which the Inhibition in the experiment with Staphylococcus aureus is listed as 4.81%; in the experiment on Escherichia coli, -7.18%.

As for `COc1ccc(NC(=O)Cn2nc3cc(C)nc(Nc4cc(C)cc(C)c4)n3c2=O)cc1`, the Inhibition in the experiment on Staphylococcus aureus was 9.51%; with Escherichia coli it was -1.23%.

For the molecule `CCOc1ccc(-n2ccn3c(SCC(=O)c4cc(C)c(C)cc4C)nnc3c2=O)cc1`, the Inhibition with Staphylococcus aureus is given as 7.6%; in the experiment on Escherichia coli, -6.02%.

`CCC(Sc1nnc2c(=O)n(-c3ccc(C)c(C)c3)ccn12)C(=O)Nc1ccccc1C` (stereo not given): the Inhibition with Staphylococcus aureus is 13.17%; with Escherichia coli, -4.12%.

Regarding `CCOc1ccc(-n2ccn3c(SCC(=O)Nc4cc(F)ccc4F)nnc3c2=O)cc1`, the Inhibition is given as -3.91% in the experiment on Staphylococcus aureus and 1.2% in the experiment with Escherichia coli.

Regarding `CC(C)c1ccc(NC(=O)Cn2nc3c(Sc4ccccc4)nccn3c2=O)cc1`, the values for the Inhibition in the experiment on Staphylococcus aureus and in the experiment on Escherichia coli were -14.37% and -14.79%, respectively.

On to `Cc1nnc2c(=O)n(CC(=O)Nc3ccccc3Br)c3ccccc3n12`, for which the Inhibition came to 16.36% in the experiment on Staphylococcus aureus and 5.04% in the experiment with Escherichia coli.

Turning to `Cc1cc(Nc2ccc(F)cc2)nc2nn(CCc3ccccc3)c(=O)n12`, the Inhibition with Staphylococcus aureus is 4.62%; in the experiment with Escherichia coli it was -5.44%.

Turning to `CCc1ccc(N(Cc2ccc(C)cc2)S(=O)(=O)c2cccn3c(C)nnc23)cc1`, the Inhibition was 16.56% in the experiment with Staphylococcus aureus and 0.51% in the experiment with Escherichia coli.

`O=C(CCc1nnc2c(N3CCCCC3)nc3ccccc3n12)NCCc1ccc(Cl)cc1`: the Inhibition came to 11.18% in the experiment with Staphylococcus aureus and 0.17% in the experiment with Escherichia coli.

Turning to `COC(=O)c1ccc(NC(=O)Cn2nc3c4cc(-c5ccc(F)cc5)nn4ccn3c2=O)cc1`, the Inhibition in the experiment with Staphylococcus aureus is reported as -6.17%; with Escherichia coli it was 3.19%.

Take `COc1ccc(NC(=O)Cn2nc3ccc(SC(C)(C)C)nn3c2=O)cc1Cl`: the Inhibition with Staphylococcus aureus is recorded as -0.4%; in the experiment with Escherichia coli, -6.93%.
